This is an account of results in PubChem BioAssay (EPA / NIEHS).

Calls of active or inactive are those of the source. Rule for the calls: active = hit-call score of the fitted dose curve at least 0.9, where 1 is the maximum; inactive = score below 0.9.

Read-out in the assay: Urokinase-type plasminogen activator receptor (uPAR), PLAUR (gene 5329)
Put plainly: BSK_BE3C_uPAR: BioMAP Diversity Plus: BE3C Assay for Urokinase-type plasminogen activator receptor (uPAR) Biomarker Activity (AID 2283039).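 For outcome: cells exposed to compound for one day before measurement.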 To be noted: primary human bronchial epithelial cells; actives raise or lower the signal. On the procedure: BSK_BE3C is a cell-based, multiplexed-readout assay that uses bronchial epithelial cell, a human lung primary cell, with measurements taken at 24 hours after chemical dosing in a 96-well plate.BSK_BE3CAR is an assay component measured in the BSK_BE3C assay. It measures uPAR antibody related to regulation of gene expression using ELISA technology.Data from the assay component BSK_BE3CAR was analyzed into 1 assay endpoint. This assay endpoint, BSK_BE3CAR, was analyzed with bidirectional fitting relative to DMSO as the negative control and baseline of activity. Using a type of binding reporter, gain or loss-of-signal activity can be used to understand changes in the signaling as they relate to the gene PLAUR. Furthermore, this assay endpoint can be referred to as a primary readout, because this assay has produced multiple assay endpoints where this one serves a signaling function. To generalize the intended target to other relatable targets, this assay endpoint is annotated to the cytokine intended target family, where the subfamily is plasmogen activator.
The levels of cell surface (or secreted, indicated by the prefix "s") biomarker endpoints were measured by ELISA. Overt cytotoxicity to cells in confluent adherent cultures (all systems other than the BT system) was assessed by measuring total protein levels using sulforhodamine B (SRB) staining in parallel cultures at the time of biomarker measurements, indicated as SRB endpoints. For proliferation assays for adherent cell types, individual cell types are cultured at sub-confluence and relative cell numbers quantified by SRB staining at time points optimized for each system (48 h: 3C and CASM3C systems; 72 h: BT and HDF3CGF systems; 96 h: SAg system). SRB was performed by staining cells with 0.1% SRB after fixation with 10% TCA and reading wells at 560 nm.Viability and proliferation of PBMC (T cells) was quantified by Alamar Blue reduction for the SAg and BT systems. For PBMC viability (referred to as PBMC Cytotoxicity within the assay endpoint names), cells were plated (75,000/well in a 96-well plate) and then chemical samples added for 1 h before addition of activators, SEB and TSST-1 (20 ng/mL final concentration each). Cells were incubated for 90 h. Then, Alamar Blue (20 uL/well) (Invitrogen, Cat DAL1100) was added for 6 h, and the plates were read with a fluorescence microplate reader at 546/580 nm (excitation/emission). For PBMC proliferation, cells were plated and activated as above but incubated for only 16 h prior to addition of Alamar Blue. Plates were read after 6 h.
As a reminder, the AC50 is the concentration giving half of the maximal activity seen. `O=S(=O)(C(Cl)(Cl)Cl)C(Cl)(Cl)Cl`: the concentration at half-maximal activity (AC50) is 7.21 µM (active).
For `CCOC(=O)C(SP(=S)(OC)OC)c1ccccc1` (stereo not given), the result was inactive.
Still for that read-out and setting: to `OCCCCO` belongs “inactive”; to `Cc1cccc(OP(=O)(Oc2cccc(C)c2)Oc2cccc(C)c2)c1`, “inactive”; to `CCOP(=O)(OCC)SCCSCC`, “inactive”.
On to `Oc1c(Br)cc(Br)cc1Br`, for which the AC50 was 20 µM (active).
As to `O=[N+]([O-])c1ccc(Nc2ccccc2)cc1`, the result was inactive.
The same measure, in the same setting: to `CCOC(=O)CC(=O)CCl` belongs “inactive”; to `O=[N+]([O-])c1cccc2ccccc12`, “inactive”.
Regarding `Cc1cc(C(C)(C)c2ccc(O)c(C)c2)ccc1O`, the concentration at half-maximal activity (AC50) is 3.66 µM (active).
As for `N#Cc1cccnc1`, the result was inactive.
`OCCN(CCO)CCO`: the result was inactive.
The same measure, in the same setting: in the case of `C[C@]12CC[C@@H](O)C[C@@H]1CC[C@@H]1[C@@H]2CC[C@]2(C)C(=O)CC[C@@H]12` it was “inactive”.
As for `c1ccc(-c2cccc(-c3ccccc3)c2)cc1`, the result was inactive.
As for `Cc1ccccc1OP(=O)(Oc1ccccc1)Oc1ccccc1`, the result was inactive.
For `C#CCOC(=O)/C=C(C)/C=C/CC(C)CCCC(C)C` (stereo not given), the result was inactive.
`CCOP(=S)(OCC)OP(=S)(OCC)OCC`: the outcome was inactive.
On to `Clc1cccc(Cl)c1Cl`, for which the outcome was inactive.
The same measure, in the same setting: in the case of `Cc1ccc(OP(=O)(Oc2ccc(C)cc2C)Oc2ccc(C)cc2C)c(C)c1` it was “inactive”.
Take `CC(C)O.CC(C)O.OCCN(CCO)CCO.OCCN(CCO)CCO.[Ti]`: the result was inactive.
The same measure, in the same setting: to `Cc1ccc2nc3sc(=O)sc3nc2c1` belongs “inactive”.
With `O=C(O)C1(c2ccc3c(c2)OC[C@H](Cc2ccc(-c4ccccc4)cc2)[C@H]3O)CCCC1`, the concentration at half-maximal activity (AC50) was 14.1 µM (active).
In the case of `Cc1cc(Cl)ccc1OC(C)C(=O)O` (stereo not given), the result was inactive.
In the case of `N#CCCC(Br)(C#N)CBr` (stereo not given), the AC50 was 20 µM (active).
For `NC(=O)CCl`, the result was inactive.
Turning to `O=c1oc2ccccc2c(O)c1C(CC(O)c1ccc(-c2ccc(Br)cc2)cc1)c1ccccc1` (stereo not given), the AC50 is 5.34 µM (active).
As for `Cc1c([N+](=O)[O-])c(C)c([N+](=O)[O-])c(C(C)(C)C)c1[N+](=O)[O-]`, the result was inactive.
`O=C(O)COc1cc(Cl)c(Cl)cc1Cl`: the result was inactive.
Same read-out and setting: to `CCC(C)(C#N)N=NC(C)(C#N)CC` (stereo not given) belongs “inactive”.
Consider `Cc1cc(Cl)ccc1N`, for which the result was inactive.
With `CC(C)=CC1C(C(=O)OCc2cccc(Oc3ccccc3)c2)C1(C)C` (stereo not given), the result was inactive.
On the same count and under the same terms, in the case of `Oc1ccc(Cc2ccc(O)cc2)cc1` it was “inactive”; in that of `CCCCCCCCCCCCN(C)C`, “inactive”.
Same read-out and setting: in the case of `CC(C)(C)c1ccccc1O` it was “inactive”; in that of `O=C(Cc1ccccc1)OCCc1ccccc1`, “inactive”.
Same read-out and setting: to `CCOP(=S)(OCC)SCS(=O)(=O)C(C)(C)C` belongs “inactive”; to `CCOC(=O)CCN(SN(C)C(=O)Oc1cccc2c1OC(C)(C)C2)C(C)C`, “inactive”.
In the case of `O=C1C=CC(=O)c2ccccc21`, the AC50 was 4.59 µM (active).
With `CCCCCCCCCCCCc1cccc(S(=O)(=O)O)c1`, the concentration at half-maximal activity (AC50) is 29.1 µM (active).
`Oc1cccc(-c2ccccc2)c1`: the result was inactive.
